In PubChem BioAssay (Tox21) one finds Potency data, which are given here for ten compounds.

Values joined by “and” are separate entries in the source; they are usually repeats but may differ in a detail not shown here. Equal values may be shown once. Active and inactive are the calls of the source. Where a call stands in place of a potency, no number is given. Calls come from the whole dose curve; as a rule, active = well fitted activation curve with a large enough effect in the repeat runs; inconclusive = weak or mixed curves; inactive = flat fitted curve, though single readings scatter.
Potency is the fitted concentration of half-maximal effect.

Chain of Androgen receptor (Homo sapiens) (P10275 whole entry, looked up): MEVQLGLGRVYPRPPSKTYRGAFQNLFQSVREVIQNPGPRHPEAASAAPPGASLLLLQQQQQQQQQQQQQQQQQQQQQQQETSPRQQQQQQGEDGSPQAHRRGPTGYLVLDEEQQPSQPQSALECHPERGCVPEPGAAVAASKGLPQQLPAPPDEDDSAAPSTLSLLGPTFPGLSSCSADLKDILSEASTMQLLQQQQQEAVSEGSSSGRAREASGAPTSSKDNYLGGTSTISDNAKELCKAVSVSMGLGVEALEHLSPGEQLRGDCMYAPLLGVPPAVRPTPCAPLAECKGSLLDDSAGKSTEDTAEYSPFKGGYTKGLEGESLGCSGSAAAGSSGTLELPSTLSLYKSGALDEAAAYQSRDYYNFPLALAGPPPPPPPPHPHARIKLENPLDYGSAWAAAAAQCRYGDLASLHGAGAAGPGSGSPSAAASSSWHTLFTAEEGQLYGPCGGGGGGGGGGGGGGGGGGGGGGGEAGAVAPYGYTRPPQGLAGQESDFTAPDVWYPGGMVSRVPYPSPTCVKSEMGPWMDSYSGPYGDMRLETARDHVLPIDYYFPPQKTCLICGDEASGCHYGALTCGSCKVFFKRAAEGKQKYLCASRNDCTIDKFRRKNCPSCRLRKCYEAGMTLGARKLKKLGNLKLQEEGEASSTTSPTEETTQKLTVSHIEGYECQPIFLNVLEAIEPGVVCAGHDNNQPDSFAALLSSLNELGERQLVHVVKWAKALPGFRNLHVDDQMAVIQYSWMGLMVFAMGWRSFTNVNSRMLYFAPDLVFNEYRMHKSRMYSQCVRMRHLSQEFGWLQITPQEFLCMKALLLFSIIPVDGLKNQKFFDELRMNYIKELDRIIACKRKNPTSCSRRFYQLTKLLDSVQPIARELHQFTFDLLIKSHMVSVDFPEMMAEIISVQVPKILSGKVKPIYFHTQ

This assay deals with Androgen receptor (Homo sapiens) (UniProt P10275). The assay can be described thus: qHTS assay to identify small molecule agonists of the androgen receptor (AR) signaling pathway using the MDA cell line (AID 743040; note: nearly all actives have a fitted effect of over 20% in size). The conditions noted are these: MDA-kb2 AR-luc cells, MMTV luciferase, 16 h; series mostly up to 70.3 µM. From the text:
National Center for Advancing Translational Sciences [NCATS]
NIH Chemical Genomics Center [NCGC]
U.S. Environmental Protection Agency [EPA]
National Institutes of Environmental Health Sciences [NIEHS]
National Toxicology Program [NTP]
U.S. Food and Drug Administration [FDA]
Androgen receptor (AR), a nuclear hormone receptor, plays a critical role in AR-dependent prostate cancer and other androgen related diseases. Endocrine disrupting chemicals (EDCs) and their interactions with steroid hormone receptors like AR may cause disruption of normal endocrine function as well as interfere with metabolic homeostasis, reproduction, developmental and behavioral functions. To identify the compounds that activate AR signaling, MDA-kb2 AR-luc cell line (from ATCC, deposited by Wilson et al.) was used to screen the Tox21 10K compound library. MDA-kb2 AR-luc cell line is human breast carcinoma cell line that was stably transfected with a luciferase reporter gene under control of the MMTV promoter containing response elements for both androgen receptor (AR) and glucocorticoid receptor (GR).
Tox21 Assay Protocol Summary:
MDA-kb2 AR-luc cells were dispensed at 3,000 cells/5 uL/well of culture medium into white wall/solid-bottom 1536-well plates using a Multidrop Combi (ThermoFisher Scientific, Waltham, MA) dispenser. After the assay plates were incubated at 37C and 0% CO2 for 5 h, 23 nL of compounds dissolved in DMSO, positive controls or DMSO only was transferred to the assay plate by a Pintool station (Kalypsys, San Diego, CA). The plates were incubated at 37C and 0% CO2 for 16 h. Then 4 uL of ONE-Glo reagent (Promega, Madison, WI) was added to each plate using a Bioraptr Flying Reagent Dispenser (FRD) workstation (Beckman Coulter, Indianapolis, IN, USA) and luminescence was quantified on a ViewLux (PerkinElmer, Shelton, CT) plate reader after 30 min incubation at room temperature.
A general note: Quantitative high-throughput screening tests each substance at several concentrations.
Turning to `C=C1C[C@H]2[C@@H]3C=C(C)C4=CC(=O)CC[C@]4(C)[C@H]3CC[C@]2(C)[C@@]1(OC(C)=O)C(C)=O`, the Potency is 47.3 nM (active) and 27.9 nM (active).

As for `CC[C@]12CCCN3CCc4c(n(c5ccccc45)[C@@](O)(C(=O)OC)C1)[C@@H]32`, the Potency result is “inactive”.

Regarding `CC(=O)Oc1ccc(C(c2ccc(OC(C)=O)cc2)c2ccccn2)cc1`, the Potency result is “inactive”.

`c1ccc2c(c1)[nH]c1ccccc12`: the Potency entry was “inactive”.

As for `COc1ccc2nc(N)sc2c1`, the Potency result is “inactive”.

On to `c1ccc2c(c1)ccc1ncccc12`, for which the Potency entry was “inactive”.

Regarding `O=Cc1ccccc1C=O`, the Potency result was “inactive”.

Take `CN(Cc1cnc2nc(N)nc(N)c2n1)c1ccc(C(=O)N[C@@H](CCC(=O)O)C(=O)O)cc1`: the Potency entry was “inactive”.

Regarding `CC1(C)C(C=C(Cl)Cl)C1C(=O)OCc1cccc(Oc2ccccc2)c1` (stereo not given), the Potency result is “inactive”.

Turning to `CCc1cccc2c3c([nH]c12)C(CC)(CC(=O)O)OCC3` (stereo not given), the Potency result was “inactive”.
